# Measurements reported in the supplement of paper PMC4206461.
# Values without a mark were called inactive.
# Test system: Pseudomonas aeruginosa PA14 wild type
# Experiment: respiration area under curve with compound as sole nitrogen source, 24 h (OmniLog AUC (arbitrary units)); higher = more respiration / better utilisation as nitrogen source, active = 2000 or more
# Method: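 Biolog Phenotype MicroArray plates PM6-PM8: each di/tripeptide is the sole nitrogen source (IF-0 medium with succinate/ferric citrate and dye mix A). Tetrazolium reduction was read in the OmniLog every 15 min for 24 h at 37°C and summarised as area under the respiration curve (arbitrary units). The paper counts values below 2000 as no respiration and above 8000 as solid respiration. Replicate datasets are averaged.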
row,SMILES,respiration area under curve
1,N[C@@H](Cc1c[nH]c2ccccc12)C(=O)N[C@@H](CCC(=O)O)C(=O)O (plate: PM7),633
2,CSCC[C@H](N)C(=O)N[C@@H](Cc1ccc(O)cc1)C(=O)O (plate: PM8),1560
3,CC[C@H](C)[C@H](NC(=O)[C@@H](N)CC(C)C)C(=O)O (plate: PM6),6260 (active)
4,NC(N)=NCCC[C@H](N)C(=O)N[C@@H](CCC(=O)O)C(=O)O (plate: PM6),9830 (active)
5,NC(=O)CC[C@H](N)C(=O)NCC(=O)O (plate: PM6),7270 (active)
6,CC[C@H](C)[C@H](NC(=O)[C@@H](N)Cc1ccc(O)cc1)C(=O)O (plate: PM8),6790 (active)
7,C[C@@H](O)[C@H](N)C(=O)N[C@@H](CO)C(=O)O (plate: PM8),7920 (active)
8,CC[C@H](C)[C@H](N)C(=O)N[C@@H](CC(C)C)C(=O)O (plate: PM8),6290 (active)
9,C[C@H](NC(=O)[C@@H](N)CO)C(=O)O (plate: PM7),10900 (active)
10,N[C@@H](Cc1ccc(O)cc1)C(=O)N[C@@H](Cc1c[nH]c2ccccc12)C(=O)O (plate: PM7),3280 (active)
11,CCC(C)C(N)C(=O)NC(CC(N)=O)C(=O)O (stereo not given) (plate: PM8),9360 (active)
12,CSCCC(NC(=O)C(N)C(C)C)C(=O)O (stereo not given) (plate: PM8),4440 (active)
13,N[C@@H](CC(=O)O)C(=O)N[C@@H](Cc1c[nH]c2ccccc12)C(=O)O (plate: PM6),2310 (active)
14,CC(C)C[C@H](NC(=O)[C@H](CC(C)C)NC(=O)[C@@H](N)CC(C)C)C(=O)O (plate: PM8),5700 (active)
15,NCC(=O)N[C@@H](CC(N)=O)C(=O)O (plate: PM8),14700 (active)
16,N[C@@H](Cc1ccccc1)C(=O)N[C@@H](Cc1ccccc1)C(=O)O (plate: PM7),5220 (active)
17,CSCCC(N)C(=O)NC(CCSC)C(=O)O (stereo not given) (plate: PM7),0
18,NC(N)=NCCC[C@H](N)C(=O)N[C@@H](Cc1ccccc1)C(=O)O (plate: PM6),9420 (active)
19,N[C@@H](CO)C(=O)N[C@@H](CO)C(=O)O (plate: PM7),8860 (active)
20,CC(C)[C@H](N)C(=O)N[C@@H](Cc1ccc(O)cc1)C(=O)N[C@H](C(=O)O)C(C)C (plate: PM8),8370 (active)

row,SMILES,respiration area under curve
1,CC[C@H](C)[C@H](N)C(=O)N[C@H](C(=O)O)[C@@H](C)CC (plate: PM6),2030 (active)
2,N[C@@H](Cc1ccccc1)C(=O)N[C@@H](CC(=O)O)C(=O)O (plate: PM8),2860 (active)
3,C[C@H](NC(=O)[C@@H]1CCCN1)C(=O)O (plate: PM7),8890 (active)
4,C[C@H](O)[C@@H](NC(=O)CN)C(=O)O (plate: PM8),0
5,N[C@@H](Cc1c[nH]c2ccccc12)C(=O)N[C@@H](CC(=O)O)C(=O)O (plate: PM7),446
6,CC(C)[C@H](NC(=O)[C@@H](N)Cc1ccc(O)cc1)C(=O)O (plate: PM8),7430 (active)
7,CC(C)C[C@H](N)C(=O)N[C@H](C(=O)O)C(C)C (plate: PM7),9910 (active)
8,CC[C@H](C)[C@H](NC(=O)[C@@H](N)CCCN=C(N)N)C(=O)O (plate: PM6),9540 (active)
9,CC[C@H](C)[C@H](N)C(=O)N[C@@H](Cc1ccc(O)cc1)C(=O)O (plate: PM6),2310 (active)
10,NC(=O)C[C@H](NC(=O)[C@@H](N)CO)C(=O)O (plate: PM8),12500 (active)
11,NC(N)=NCCC[C@H](N)C(=O)N[C@@H](CC(=O)O)C(=O)O (plate: PM6),9430 (active)
12,CC[C@H](C)[C@H](N)C(=O)N[C@@H](CO)C(=O)O (plate: PM6),6110 (active)
13,NC(=O)CC[C@H](NC(=O)[C@@H](N)CO)C(=O)O (plate: PM8),9860 (active)
14,CC(C)[C@H](NC(=O)[C@@H](N)CC(=O)O)C(=O)O (plate: PM6),4290 (active)
15,CC(C)C[C@H](N)C(=O)N[C@@H](Cc1ccccc1)C(=O)O (plate: PM6),6750 (active)
16,CSCC[C@H](NC(=O)[C@@H](N)CO)C(=O)O (plate: PM7),4420 (active)
17,C[C@@H](O)[C@H](N)C(=O)N[C@@H](CCC(=O)O)C(=O)O (plate: PM7),7240 (active)
18,C[C@H](N)C(=O)N[C@@H](Cc1ccccc1)C(=O)O (plate: PM6),7710 (active)
19,C[C@H](NC(=O)[C@@H](N)CCCN=C(N)N)C(=O)O (plate: PM6),9790 (active)
20,CC(C)C(N)C(=O)NC(CO)C(=O)O (stereo not given) (plate: PM8),9530 (active)
